# Reference: the supplement of paper PMC4466140
# Experiments:
# Experiment in all cases: SPOT peptide array binding signal intensity (averaged, normalized) (arbitrary units (background-subtracted, floor 0; scale differs between SH3 domains)); higher = stronger binding of the SH3 domain to the peptide
# AgAbp1 = biological target: AgAbp1
# Protocol: (§1)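 GST-tagged SH3 domains from S. cerevisiae (Sc), A. gossypii (Ag), C. albicans (Ca) and S. pombe (Sp) were incubated at 10 ug/ml overnight at 4 C on cellulose SPOT membranes carrying 292 synthetic 15-mer peptides mined from the S. cerevisiae proteome (cysteines replaced by serines). Binding was detected with anti-GST antibody, HRP secondary and chemiluminescence, quantified with Genespotter, and reported as normalized spot intensities averaged over biological replicates.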
# AgBbc1 = biological target: AgBbc1
# Protocol: as §1
# AgBem1-D1 = biological target: AgBem1-D1
# Protocol: as §1
# AgBzz1-D1 = biological target: AgBzz1-D1
# Protocol: as §1
# AgBzz1-D2 = biological target: AgBzz1-D2
# Protocol: as §1
# AgCyk3 = biological target: AgCyk3
# Protocol: as §1
# AgFus1 = biological target: AgFus1
# Protocol: as §1
# AgHof1 = biological target: AgHof1
# Protocol: as §1
# AgHse1 = biological target: AgHse1
# Protocol: as §1
# AgLsb1 = biological target: AgLsb1
# Protocol: as §1
# AgLsb4 = biological target: AgLsb4
# Protocol: as §1
# AgMyo5 = biological target: AgMyo5
# Protocol: as §1
# AgNbp2 = biological target: AgNbp2
# Protocol: as §1
# AgRvs167 = biological target: AgRvs167
# Protocol: as §1
# AgSho1 = biological target: AgSho1
# Protocol: as §1
# AgSla1-D1-D2 = biological target: AgSla1-D1-D2
# Protocol: as §1
# AgSla1-D3 = biological target: AgSla1-D3
# Protocol: as §1
# CaAbp1-D1 = biological target: CaAbp1-D1
# Protocol: as §1
# CaAbp1-D2 = biological target: CaAbp1-D2
# Protocol: as §1
# CaBbc1 = biological target: CaBbc1
# Protocol: as §1
# CaBem1-D1 = biological target: CaBem1-D1
# Protocol: as §1
# CaBzz1-D1 = biological target: CaBzz1-D1
# Protocol: as §1
# CaBzz1-D2 = biological target: CaBzz1-D2
# Protocol: as §1
# CaCyk3 = biological target: CaCyk3
# Protocol: as §1
# CaFus1 = biological target: CaFus1
# Protocol: as §1
# CaHof1 = biological target: CaHof1
# Protocol: as §1
# CaHse1 = biological target: CaHse1
# Protocol: as §1
# CaLsb1 = biological target: CaLsb1
# Protocol: as §1
# CaLsb4 = biological target: CaLsb4
# Protocol: as §1
# CaMyo5 = biological target: CaMyo5
# Protocol: as §1
# CaNbp2 = biological target: CaNbp2
# Protocol: as §1
# CaRvs167 = biological target: CaRvs167
# Protocol: as §1
# CaRvs167-3 = biological target: CaRvs167-3
# Protocol: as §1
# CaSho1 = biological target: CaSho1
# Protocol: as §1
# CaSla1-D1-D2 = biological target: CaSla1-D1-D2
# Protocol: as §1
# CaSla1-D3 = biological target: CaSla1-D3
# Protocol: as §1
# ScAbp1 = biological target: ScAbp1
# Protocol: as §1
# ScBbc1 = biological target: ScBbc1
# Protocol: as §1
# ScBem1-D1 = biological target: ScBem1-D1
# Protocol: as §1
# ScBzz1-D1 = biological target: ScBzz1-D1
# Protocol: as §1
# ScBzz1-D2 = biological target: ScBzz1-D2
# Protocol: as §1
# ScCyk3 = biological target: ScCyk3
# Protocol: as §1
# ScFus1 = biological target: ScFus1
# Protocol: as §1
# ScHof1 = biological target: ScHof1
# Protocol: as §1
# ScHse1 = biological target: ScHse1
# Protocol: as §1
# ScLsb1 = biological target: ScLsb1
# Protocol: as §1
# ScLsb2 = biological target: ScLsb2
# Protocol: as §1
# ScLsb3 = biological target: ScLsb3
# Protocol: as §1
# ScLsb4 = biological target: ScLsb4
# Protocol: as §1
# ScMyo3 = biological target: ScMyo3
# Protocol: as §1
# ScMyo5 = biological target: ScMyo5
# Protocol: as §1
# ScNbp2 = biological target: ScNbp2
# Protocol: as §1
# ScPex13 = biological target: ScPex13
# Protocol: as §1
# ScRvs167 = biological target: ScRvs167
# Protocol: as §1
# ScSho1 = biological target: ScSho1
# Protocol: as §1
# ScSla1-D1-D2 = biological target: ScSla1-D1-D2
# Protocol: as §1
# ScSla1-D3 = biological target: ScSla1-D3
# Protocol: as §1
# SpAbp1-D1 = biological target: SpAbp1-D1
# Protocol: as §1
# SpBbc1 = biological target: SpBbc1
# Protocol: as §1
# SpBzz1-D1 = biological target: SpBzz1-D1
# Protocol: as §1
# SpBzz1-D2 = biological target: SpBzz1-D2
# Protocol: as §1
# SpCyk3 = biological target: SpCyk3
# Protocol: as §1
# SpHof1 = biological target: SpHof1
# Protocol: as §1
# SpHof1-2 = biological target: SpHof1-2
# Protocol: as §1
# SpHof1-3 = biological target: SpHof1-3
# Protocol: as §1
# SpHse1 = biological target: SpHse1
# Protocol: as §1
# SpLsb1 = biological target: SpLsb1
# Protocol: as §1
# SpLsb4 = biological target: SpLsb4
# Protocol: as §1
# SpMyo1 = biological target: SpMyo1
# Protocol: as §1
# SpNbp2 = biological target: SpNbp2
# Protocol: as §1
# SpPex13 = biological target: SpPex13
# Protocol: as §1
# SpRvs167 = biological target: SpRvs167
# Protocol: as §1
# SpSla1-D1-D2 = biological target: SpSla1-D1-D2
# Protocol: as §1
# SpSla1-D3 = biological target: SpSla1-D3
# Protocol: as §1
binder,measurement,setting,value
NRLRKRLNLPSEISI,SPOT peptide array binding signal intensity,AgAbp1,52
same,SPOT peptide array binding signal intensity,AgBbc1,2
same,SPOT peptide array binding signal intensity,AgBem1-D1,126
same,SPOT peptide array binding signal intensity,AgBzz1-D1,7
same,SPOT peptide array binding signal intensity,AgBzz1-D2,9
same,SPOT peptide array binding signal intensity,AgCyk3,1
same,SPOT peptide array binding signal intensity,AgFus1,444
same,SPOT peptide array binding signal intensity,AgHof1,45.2
same,SPOT peptide array binding signal intensity,AgHse1,2040
same,SPOT peptide array binding signal intensity,AgLsb1,36.2
same,SPOT peptide array binding signal intensity,AgLsb4,21.5
same,SPOT peptide array binding signal intensity,AgMyo5,≤ 0
same,SPOT peptide array binding signal intensity,AgNbp2,74
same,SPOT peptide array binding signal intensity,AgRvs167,4.67
same,SPOT peptide array binding signal intensity,AgSho1,26.5
same,SPOT peptide array binding signal intensity,AgSla1-D1-D2,33
same,SPOT peptide array binding signal intensity,AgSla1-D3,5.5
same,SPOT peptide array binding signal intensity,CaAbp1-D1,649
same,SPOT peptide array binding signal intensity,CaAbp1-D2,307
same,SPOT peptide array binding signal intensity,CaBbc1,9.75
same,SPOT peptide array binding signal intensity,CaBem1-D1,2
same,SPOT peptide array binding signal intensity,CaBzz1-D1,10
same,SPOT peptide array binding signal intensity,CaBzz1-D2,18.2
same,SPOT peptide array binding signal intensity,CaCyk3,4
same,SPOT peptide array binding signal intensity,CaFus1,1980
same,SPOT peptide array binding signal intensity,CaHof1,≤ 0
same,SPOT peptide array binding signal intensity,CaHse1,95.2
same,SPOT peptide array binding signal intensity,CaLsb1,5.5
same,SPOT peptide array binding signal intensity,CaLsb4,14
same,SPOT peptide array binding signal intensity,CaMyo5,4.5
same,SPOT peptide array binding signal intensity,CaNbp2,286
same,SPOT peptide array binding signal intensity,CaRvs167,6.83
same,SPOT peptide array binding signal intensity,CaRvs167-3,48.8
same,SPOT peptide array binding signal intensity,CaSho1,353
same,SPOT peptide array binding signal intensity,CaSla1-D1-D2,16
same,SPOT peptide array binding signal intensity,CaSla1-D3,3
same,SPOT peptide array binding signal intensity,ScAbp1,191
same,SPOT peptide array binding signal intensity,ScBbc1,2.5
same,SPOT peptide array binding signal intensity,ScBem1-D1,61
same,SPOT peptide array binding signal intensity,ScBzz1-D1,21
same,SPOT peptide array binding signal intensity,ScBzz1-D2,5.5
same,SPOT peptide array binding signal intensity,ScCyk3,140
same,SPOT peptide array binding signal intensity,ScFus1,524
same,SPOT peptide array binding signal intensity,ScHof1,2.5
same,SPOT peptide array binding signal intensity,ScHse1,2410
same,SPOT peptide array binding signal intensity,ScLsb1,22.5
same,SPOT peptide array binding signal intensity,ScLsb2,≤ 0
same,SPOT peptide array binding signal intensity,ScLsb3,57
same,SPOT peptide array binding signal intensity,ScLsb4,7
same,SPOT peptide array binding signal intensity,ScMyo3,≤ 0
same,SPOT peptide array binding signal intensity,ScMyo5,2.5
same,SPOT peptide array binding signal intensity,ScNbp2,70
same,SPOT peptide array binding signal intensity,ScPex13,0.5
same,SPOT peptide array binding signal intensity,ScRvs167,2.5
same,SPOT peptide array binding signal intensity,ScSho1,662
same,SPOT peptide array binding signal intensity,ScSla1-D1-D2,19.5
same,SPOT peptide array binding signal intensity,ScSla1-D3,12.5
same,SPOT peptide array binding signal intensity,SpAbp1-D1,293
same,SPOT peptide array binding signal intensity,SpBbc1,6
same,SPOT peptide array binding signal intensity,SpBzz1-D1,11
same,SPOT peptide array binding signal intensity,SpBzz1-D2,1.5
same,SPOT peptide array binding signal intensity,SpCyk3,≤ 0
same,SPOT peptide array binding signal intensity,SpHof1,60
same,SPOT peptide array binding signal intensity,SpHof1-2,7
same,SPOT peptide array binding signal intensity,SpHof1-3,708
same,SPOT peptide array binding signal intensity,SpHse1,2460
same,SPOT peptide array binding signal intensity,SpLsb1,96.8
same,SPOT peptide array binding signal intensity,SpLsb4,29
same,SPOT peptide array binding signal intensity,SpMyo1,5
same,SPOT peptide array binding signal intensity,SpNbp2,71
same,SPOT peptide array binding signal intensity,SpPex13,7.5
same,SPOT peptide array binding signal intensity,SpRvs167,2.33
same,SPOT peptide array binding signal intensity,SpSla1-D1-D2,≤ 0
same,SPOT peptide array binding signal intensity,SpSla1-D3,3
